Measurements published in PubChem BioAssay AID1159580 (chemical genetic matrix, 2015).
The whole screen tested about 5,500 compounds, of which about 2,000 (36%) were called active. Another 18% or so got no clear call; they are omitted. Rule as the data show it: active = normalized growth mostly below about 0.91 (no sharp cut-off); inconclusive = no clear call, values can overlap the other calls; inactive = mostly above about 0.92. Some of the results follow.

Assay: chemical genetic growth profiling, strain panel (AID 1159580);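 also: tested at 20 µM; growth read once vehicle control cultures reached saturation at 30 °C; 1 = growth at the plate median or of vehicle wells; lower values mean less growth of the strain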
Conditions: growth OD

Measured: normalized growth

C[N+]1(C)C2CC(OC(=O)[C@@H](CO)c3ccccc3)CC1C1OC12 (stereo partly drawn)
active: S. cerevisiae deletion strains, locus YML120C, strain ndi1, stronger effect = lower value 0.903 | S. cerevisiae deletion strains, locus YOR290C, strain snf2, stronger effect = lower value 0.865
inactive: S. cerevisiae deletion strains, locus YJR066W, strain TOR1, stronger effect = lower value 0.976 | S. cerevisiae deletion strains, locus YJR075W, strain HOC1, stronger effect = lower value 1.01 | S. cerevisiae deletion strains, locus YKL009W, strain mrt4, stronger effect = lower value 1 | S. cerevisiae deletion strains, locus YKL068W, stronger effect = lower value 1 | S. cerevisiae deletion strains, locus YKL085W, strain MDH1 (second series), stronger effect = lower value 1.01 | S. cerevisiae deletion strains, locus YKL085W, strain MDH1, stronger effect = lower value 1.01 | S. cerevisiae deletion strains, locus YKL160W, strain elf1, stronger effect = lower value 0.955 | S. cerevisiae deletion strains, locus YKL190W, strain CNB1, stronger effect = lower value 1.03 | S. cerevisiae deletion strains, locus YKR001C, strain vps1, stronger effect = lower value 1.02 | S. cerevisiae deletion strains, locus YKR026C, strain gcn3, stronger effect = lower value 0.984 | S. cerevisiae deletion strains, locus YKR091W, strain srl3, stronger effect = lower value 0.968 | S. cerevisiae deletion strains, locus YLL001W, strain dnm1, stronger effect = lower value 0.933 | S. cerevisiae deletion strains, locus YLL026W, stronger effect = lower value 0.985 | S. cerevisiae deletion strains, locus YLL041C, strain sdh2, stronger effect = lower value 0.984 | S. cerevisiae deletion strains, locus YLR027C, strain aat2, stronger effect = lower value 0.982 | S. cerevisiae deletion strains, locus YLR039C, strain RIC1, stronger effect = lower value 1.02 | S. cerevisiae deletion strains, locus YLR058C, strain SHM2, stronger effect = lower value 1.02 | S. cerevisiae deletion strains, locus YLR102C, strain apc9, stronger effect = lower value 1.02 | S. cerevisiae deletion strains, locus YLR113W, strain HOG1, stronger effect = lower value 1 | S. cerevisiae deletion strains, locus YLR221C, strain rsa3, stronger effect = lower value 0.91 | S. cerevisiae deletion strains, locus YLR258W, strain gsy2, stronger effect = lower value 0.969 | S. cerevisiae deletion strains, locus YLR262C, strain YPT6 (second series), stronger effect = lower value 0.973 | S. cerevisiae deletion strains, locus YLR262C, strain YPT6, stronger effect = lower value 1.06 | S. cerevisiae deletion strains, locus YLR268W, strain sec22, stronger effect = lower value 1.03 | S. cerevisiae deletion strains, locus YLR320W, strain mms22, stronger effect = lower value 0.94 | S. cerevisiae deletion strains, locus YLR330W, strain CHS5, stronger effect = lower value 1.02 | S. cerevisiae deletion strains, locus YLR342W, strain FKS1 (second series), stronger effect = lower value 1.03 | S. cerevisiae deletion strains, locus YLR342W, strain FKS1, stronger effect = lower value 0.962 | S. cerevisiae deletion strains, locus YLR357W, strain rsc2, stronger effect = lower value 0.979 | S. cerevisiae deletion strains, locus YLR370C, strain arc18, stronger effect = lower value 0.948 | S. cerevisiae deletion strains, locus YLR371W, strain rom2, stronger effect = lower value 1 | S. cerevisiae deletion strains, locus YLR384C, strain iki3, stronger effect = lower value 0.97 | S. cerevisiae deletion strains, locus YLR418C, strain cdc73, stronger effect = lower value 1.05 | S. cerevisiae deletion strains, locus YML016C, strain PPZ1, stronger effect = lower value 1.01 | S. cerevisiae deletion strains, locus YML032C, strain rad52, stronger effect = lower value 1.01 | S. cerevisiae deletion strains, locus YML124C, strain tub3, stronger effect = lower value 1.03 | S. cerevisiae deletion strains, locus YMR058W, strain fet3, stronger effect = lower value 0.973 | S. cerevisiae deletion strains, locus YMR078C, strain ctf18, stronger effect = lower value 1.02 | S. cerevisiae deletion strains, locus YMR125W, strain sto1, stronger effect = lower value 0.962 | S. cerevisiae deletion strains, locus YMR129W, stronger effect = lower value 0.982 | S. cerevisiae deletion strains, locus YMR205C, strain PFK2, stronger effect = lower value 0.956 | S. cerevisiae deletion strains, locus YMR223W, strain ubp8, stronger effect = lower value 1.05 | S. cerevisiae deletion strains, locus YMR231W, strain pep5, stronger effect = lower value 0.989 | S. cerevisiae deletion strains, locus YMR307W, strain GAS1, stronger effect = lower value 1.05 | S. cerevisiae deletion strains, locus YNL067W, strain RPL9B, stronger effect = lower value 1.02 | S. cerevisiae deletion strains, locus YNL071W, strain lat1, stronger effect = lower value 0.978 | S. cerevisiae deletion strains, locus YNL183C, strain NPR1, stronger effect = lower value 0.957 | S. cerevisiae deletion strains, locus YNL209W, strain ssb2, stronger effect = lower value 0.959 | S. cerevisiae deletion strains, locus YNL233W, strain BNI4, stronger effect = lower value 1.01 | S. cerevisiae deletion strains, locus YNL248C, strain rpa49, stronger effect = lower value 0.971 | S. cerevisiae deletion strains, locus YNL250W, strain rad50, stronger effect = lower value 1.02 | S. cerevisiae deletion strains, locus YNL271C, strain bni1, stronger effect = lower value 1.01 | S. cerevisiae deletion strains, locus YNL298W, strain CLA4, stronger effect = lower value 1.02 | S. cerevisiae deletion strains, locus YNL307C, strain MCK1, stronger effect = lower value 1.02 | S. cerevisiae deletion strains, locus YNL322C, strain KRE1 (second series), stronger effect = lower value 0.936 | S. cerevisiae deletion strains, locus YNR049C, strain mso1, stronger effect = lower value 0.964 | S. cerevisiae deletion strains, locus YNR052C, strain pop2, stronger effect = lower value 1.02 | S. cerevisiae deletion strains, locus YOL012C, strain htz1 1.54 | S. cerevisiae deletion strains, locus YOL147C, strain pex11, stronger effect = lower value 1.03 | S. cerevisiae deletion strains, locus YOR001W, strain rrp6, stronger effect = lower value 1.04 | S. cerevisiae deletion strains, locus YOR061W, strain CKA2, stronger effect = lower value 1.01 | S. cerevisiae deletion strains, locus YOR069W, strain VPS5, stronger effect = lower value 1.01 | S. cerevisiae deletion strains, locus YOR070C, strain gyp1, stronger effect = lower value 0.99 | S. cerevisiae deletion strains, locus YOR080W, strain dia2, stronger effect = lower value 0.952 | S. cerevisiae deletion strains, locus YOR083W, strain WHI5, stronger effect = lower value 0.962 | S. cerevisiae deletion strains, locus YOR106W, strain vam3, stronger effect = lower value 0.933 | S. cerevisiae deletion strains, locus YOR136W, strain idh2, stronger effect = lower value 1.02 | S. cerevisiae deletion strains, locus YOR144C, strain elg1, stronger effect = lower value 1.01 | S. cerevisiae deletion strains, locus YOR184W, strain ser1, stronger effect = lower value 1.03 | S. cerevisiae deletion strains, locus YOR231W, strain MKK1, stronger effect = lower value 0.998 | S. cerevisiae deletion strains, locus YOR265W, strain rbl2, stronger effect = lower value 0.965 | S. cerevisiae deletion strains, locus YOR270C, strain vph1, stronger effect = lower value 0.935 | S. cerevisiae deletion strains, locus YOR316C, strain cot1, stronger effect = lower value 1.02 | S. cerevisiae deletion strains, locus YPL051W, strain arl3, stronger effect = lower value 0.988 | S. cerevisiae deletion strains, locus YPL055C, strain LGE1, stronger effect = lower value 1.05 | S. cerevisiae deletion strains, locus YPL078C, strain atp4, stronger effect = lower value 0.956 | S. cerevisiae deletion strains, locus YPL106C, strain sse1, stronger effect = lower value 0.94 | S. cerevisiae deletion strains, locus YPL240C, strain hsp82, stronger effect = lower value 0.978 | S. cerevisiae deletion strains, locus YPL241C, strain CIN2, stronger effect = lower value 1.01 | S. cerevisiae deletion strains, locus YPL256C, strain CLN2, stronger effect = lower value 1.05 | S. cerevisiae deletion strains, locus YPR119W, strain clb2, stronger effect = lower value 1.01 | S. cerevisiae deletion strains, locus YPR141C, strain kar3, stronger effect = lower value 1.01 | S. cerevisiae deletion strains, locus YPR163C, strain tif3, stronger effect = lower value 1.03 | S. cerevisiae deletion strains, locus YPR167C, strain met16, stronger effect = lower value 1.03 | S. cerevisiae deletion strains, strain wtn01, stronger effect = lower value 1.02 | S. cerevisiae strains, strain wild type, stronger effect = lower value 1.03
